Among the data in PubChem BioAssay AID1508600 (Functional Genomics Laboratory (NCATS/FGL), 2020) are z-score values, retold here.

About 3,700 (7%) of roughly 53,000 sequences were called active. The full list was thinned out, with actives kept by preference. A number with no mark means an inactive call.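 The calls were made as follows: active = gene knockdowns whose robust z-score for IL-1 alpha signal is at least 2 or at most -2, so actives lie on both sides; inactive = the rest.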

The assay can be described thus: Components of the Cytosolic LPS Sensing Pathway: Gene Identification via Genome-wide siRNA Screen.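 Also: robust z of the log signal after scaling to non-targeting control siRNA wells of the plate.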 Particulars: RAW264.7 macrophages, IL-1a HTRF, actives lie on both sides, screened at 100 nM (by protocol), cells primed 5 h with Pam3CSK4 first. A digest of the protocol:
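RAW264.7 mouse macrophages reverse-transfected with single siRNAs (100 nM final) for 48h, primed with Pam3CSK4 for 5 hours, then transfected with LipidA for 24 hour. Supernatant IL-1a read by HTRF; values normalized to negative-control median, log-transformed robust z-scores.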
(In general: TR-FRET usually uses a lanthanide donor and a delayed reading to cut background.)
Take CGGCAGAAGGGUUUUUAUGTT against Rnf126: the z-score was -0.365. The same measure for GGAUCUUGACUUUGAUAUGTT against Trpm4: 0.0632; for “CCGUGUAAGGUGUGGAGUGTT against Mcat”: -2.27 (active); for GUAGAGUGAUGAGAGGCCUTT against Vmn1r-ps8: -0.475. To GGGUCCCAAACAAUAACUUTT against Aebp1 belongs 1.7. For GGAUGCCCUUGUCACAAAGTT against Fbl, the z-score was 0.154.

On to GGCUAUGUAGAUGGUUUUGTT against B830017H08Rik, for which the z-score is 2.65 (active).

For the sequence GCAGACUCUUCCAAGUAAUTT against Lrrc28, the z-score was 0.529.

As to GGCUUUUAGUACUGAUAGUTT against Neu3, the z-score is 2.6 (active). To GCUUAUGAGACUCAUUUAATT against Oser1 belongs 0.554; to GGCCGAAAGAUAAAAACAGTT against Rad51d, 0.173. Regarding GCCUUUUCCCGUCUGGAGATT against Glis1, the z-score is 0.122. The same measure for CCUAUCUUGUCCGGUUUACTT against Cyb5rl: 3.99 (active); for GGGUUUCCUUAUGAGAAAGTT against Mien1: -0.606; for “GGGAUAGCUGUCACCUUCUTT against Rad9a”: -0.742. To CUUAGCUACUUCAAGGUCATT against Spink8 belongs 0.628; to GGGAAUAAUCUACAAGCCATT against Ccdc121, 1.92; to GGCUCUAAAACUGUCAGACTT against Scp2d1, 2.25 (active). The same measure for GCAUUACACUUAACUGACGTT against Zfp652: -1.28. Take GGACUUUUUCACUUUCAAATT against Ugt1a5: the z-score is -0.198. The same measure for GGAAGUGAAGACCUUCUUCTT against St3gal4: -0.898.

Consider GGAAAAAAAUGCUGUAUACTT against Insm1, for which the z-score is -0.599. As to GGCUGUGAGAACGAUGCAATT against Fam151a, the z-score is -1.08. Regarding GCAUCAUGAACUCCUUUGUTT against H2bc1, the z-score was -2.43 (active).

Take GCUAAGGCUUGGAAUGACATT against Maged1: the z-score is -0.105.

With GGAACUGCCAUUGUAUGGGTT against Myo1g, the z-score was -0.568.

Turning to AACAGAUCUUCUCUGGUCCTT against Klra15, the z-score is -2.47 (active). The same measure for GCCAUGUUCUUUGCUCCCATT against Pigl: -1.8; for GGCCAACUAGGGUGUUUGUTT against Tsx: 0.182; for GGAGAUAAUCCUUGUCACGTT against Whamm: 0.592. On to GGACAAUGGUUCCUUGGAUTT against Cdc25c, for which the z-score was 0.981. As for UGUUACUGGACUCUCCACATT against Olfr320, the z-score was 0.372. For the sequence GCUCCUCUCAGGUGUACGATT against B9d2, the z-score was 2.23 (active). The same measure for GCACUGGACCAAAGAACGGTT against Cercam: 1.14. To GGUAGAGAAGAACGGUACCTT against Mb21d2 belongs 1.08; to GGUUAUCAAACAGGUGUUGTT against Aldh3b1, 2.22 (active); to GCUUCCUUCUUCUUGUCCATT against Vmn1r42, -0.475. The same measure for CAACCGUUGUGGCCAUGACTT against Olfr59: -0.332; for CGUGUGUUCCGGAAACAGATT against Tnfrsf11b: -0.188.

In the case of GGUUGCUAGUGCUAAGGACTT against Pdlim2, the z-score was 0.245. To GCUGGUGUGUAACAUCAAUTT against Fut8 belongs 0.246. The same measure for GCCUUAACUAUGUUGUCUATT against Mgst1: 0.893; for GGAAAAAGACUUCUAUCACTT against Ly6g6g: -2.03 (active).

For the sequence GGGACAUUAUGCUUAUGACTT against Srsf7, the z-score is -0.513. GGAGUACGAAUUCCUCACUTT against Arhgdib: the z-score is -0.0475.

Regarding CCUAUGUCAUCAUUGGAGUTT against Tmem45a2, the z-score was -0.613. For GGAAAUGUCUUAUGAUAACTT against Col5a1, the z-score is 0.194. GCCUGUAGCAGAGAACUUUTT against Tmem59l: the z-score is 1.1.

GGUGCACACCAAUGUUCUGTT against Efemp2: the z-score is 2.03 (active).

Turning to GGUACCGUCAGUUGUCCUATT against Rnf4, the z-score was -1.86. The same measure for GGAUGAGUUUUUAAAGUCATT against Otop2: -0.883; for GGUGGUUACCAUCUUACUUTT against Trhr: 0.532; for GGAUGUUACGAAGAAGAUUTT against Ash1l: -0.664. For GCUCUCACCAUCAGAGAAATT against Trpc4, the z-score was -0.12. As for GGUUGUAACAAACAUACUCTT against Sstr4, the z-score was 2.99 (active). For CCUGAUAUUCCAUCCUGAATT against Acad10, the z-score is -0.626. The same measure for GGUGCUCAUGCAGGUCCAUTT against Slc25a25: -0.356; for GGAGACUUUGAAAAAAGACTT against Mrps31: 0.5; for GGCGAACACCAUGAAAAGGTT against Lin7b: 0.794. Take GGAGAGUCCAGUUUCCAUUTT against Rnf113a1: the z-score was 1.44. As for GGUCAAUUCCAUGAUUACGTT against Pgm3, the z-score was 0.538. For the sequence CGACCACAUGAGGAUGCAUTT against Zbtb20, the z-score is -0.974.

Take “CCUUCAUUCUCAUGUGACCTT against Psat1”: the z-score was -1.2. In the case of CCGACAUCCUUGAUACGUUTT against Vps35l, the z-score was -2.12 (active). As for GGUGAAAUCCUGAUGUUUUTT against Vps33b, the z-score was 0.301.

Take CCAAGAUAGUCCCUAUCCCTT against Scamp3: the z-score was 0.346. To GGAUGAACUCAUGAGAGCCTT against Cyb5r4 belongs -0.323; to GGAUUUCCCAUCAAAGACGTT against Serpinf2, 0.155; to GGUAAAGACUGGAUGGCUATT against Art5, 2.14 (active).

As to CCUGAGACUGCAUCUUUUCTT against Slc10a7, the z-score is -0.693. With GGAAAUUAAACAGAAACAGTT against Ube2j2, the z-score is -0.471.

For CCGUAUUUGUGCUGUGUCUTT against Olfr275, the z-score was -1.53. Take CGGUUGAUGGAAAAAUACATT against Ppef2: the z-score is 2.43 (active). For GGACACCACGUUCACCAAGTT against Rbm38, the z-score is -0.36. The same measure for GCGAUACAACUCUUAUGACTT against Dennd5b: -0.521; for GCGAAUGUAGUGUAUUAUGTT against Prkd1: 0.259; for GGCUUUCAGAGUUAACAAATT against Ptpn4: -0.727. The same measure for GGUGCUACAAGUGUACUGATT against Zswim2: -2.14 (active); for GGUCAAGUAUCUGAGAAAATT against Selenoh: 0.154. Turning to CCGCCGAUGAGUUUGUUAATT against Hsd17b3, the z-score was 1.2. Take GGAGCUGAGGGAACCUUGUTT against Slc35c1: the z-score is -2.67 (active).

On to GCAGGAAGCCCAGUAAAGUTT against Figla, for which the z-score was 0.44.

On to CCAAGGUACUACUGGGAGATT against Sval3, for which the z-score is 0.268. GGACUCAAAACCAUUUACATT against Dram1: the z-score is -1.13. Consider GGAGUAUGAUAAUGAACCATT against Areg, for which the z-score is -0.0698. To CGCCAGAGUGCAUAGUCUUTT against Mindy2 belongs 1.94; to GCAUUUGUGGCCUAUGCUCTT against Naprt, -2.16 (active). To CCUACUGGUUGAAAAUAUUTT against Tceanc2 belongs 1.16; to GGAACAUCCAUGUAUUCAATT against Ube2l3, 0.76; to GCUAUUGACAUAAUGAGGCTT against Nfe2l3, -1.41. Take GGCGGAAGCCAUCUAACUUTT against Arhgef4: the z-score was -0.519.

Take GGUGAACUGUAAUGGCUUCTT against Smyd2: the z-score was -0.209. For CCUCAGAACAAAUGAAAAUTT against Nlk, the z-score is -0.62.

Turning to GCACGGUAUCUCGAAGUCGTT against Spata18, the z-score is -0.785. Turning to GGACCGGUGUAAGCUUCGATT against Hinfp, the z-score was 2.05 (active). To GGCAUCACUGAUGAAUGAATT against Pacsin2 belongs -0.585; to GCUUUCAUAGCUGGAAACCTT against Olfr173, 0.452; to GGAAAAAUAGGGUGUUUUGTT against Tdg, 1.96. On to GGUUAUCCAGAGAGUGCAUTT against Arl4d, for which the z-score was 1.01.

Regarding GGCAACUAAGGCUAAGAAGTT against H1f4, the z-score was -1.89.

AGUAUUCUUUGCUUUCCUUTT against Olfr822: the z-score was 0.731. As to GGUAUGACUUGCUCUUUAUTT against Rnpep, the z-score is -0.881.

Regarding GGACAUGACCAAAAGGCUGTT against Zfp706, the z-score was 3.84 (active). To CCCAUACAAAGCACUUACATT against Otub1 belongs 0.589; to GGAAUAUACCCUGAAACAUTT against Fam71d, 0.0244. In the case of GGGUUGGAUAGAAUAUUGUTT against Xk, the z-score was 1.4. GGAGGACAACAAGUACUGCTT against Smap1: the z-score is -1.08. For the sequence GGAUGAUUCUGGGUUACAGTT against Pwwp3a, the z-score is -2.26 (active).
